Measured values taken from publication PMC5540273 (PLoS ONE, 2017).

What was measured:
Settings in all cases: concentration: 1 μM, replicates: in singlicate; n = 1
[1] = tested on: AAK1
[2] = tested on: ABL1-nonphosphorylated
[3] = tested on: ABL1-phosphorylated
[4] = tested on: ABL2
[5] = tested on: ACVR1B
[6] = tested on: ACVR1
[7] = tested on: ACVR2A
[8] = tested on: ACVR2B
[9] = tested on: ACVRL1
[10] = tested on: T1, ADCK3
T1 construct: gene CABC1

[11] = tested on: ADCK4
[12] = tested on: AKT1
[13] = tested on: AKT2
[14] = tested on: AKT3
[15] = tested on: ALK
[16] = tested on: T2, AMPK-alpha1
T2 construct: gene PRKAA1

[17] = tested on: T3, AMPK-alpha2
T3 construct: gene PRKAA2

[18] = tested on: ANKK1
[19] = tested on: T4, ARK5
T4 construct: gene NUAK1

[20] = tested on: T5, ASK1
T5 construct: gene MAP3K5
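Note: KINOMEscan kinase panel screen.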

CCNC(=O)/C=C/c1n[nH]c2cc(Sc3ccccc3C(=O)NC)ccc12
%Inh [1]: 29%
%Inh [2]: 98.5%
%Inh [3]: 89%
%Inh [4]: 24%
%Inh [5]: 24%
%Inh [6]: 12%
%Inh [7]: 20%
%Inh [8]: 15%
%Inh [9]: 0%
%Inh [10]: 4%
%Inh [11]: 0%
%Inh [12]: 6%
%Inh [13]: 18%
%Inh [14]: 3%
%Inh [15]: 2%
%Inh [16]: 7%
%Inh [17]: 14%
%Inh [18]: 5%
%Inh [19]: 10%
%Inh [20]: 0%

CC(=O)Nc1cn2nc(Oc3cccc(NC(=O)c4cccc(C(F)(F)F)c4)c3)ccc2n1
%Inh [1]: 0%
%Inh [2]: 100%
%Inh [3]: 99.9%
%Inh [4]: 99.3%
%Inh [5]: 0%
%Inh [6]: 0%
%Inh [7]: 0%
%Inh [8]: 31%
%Inh [9]: 0%
%Inh [10]: 0%
%Inh [11]: 9%
%Inh [12]: 20%
%Inh [13]: 0%
%Inh [14]: 16%
%Inh [15]: 9%
%Inh [16]: 0%
%Inh [17]: 8%
%Inh [18]: 0%
%Inh [19]: 12%
%Inh [20]: 0%

CN(c1ccc(NC(=O)N2CCN(CCCN3CCOCC3)CC2)cc1)c1ccnc(Nc2ccc(CS(C)(=O)=O)cc2)n1.Cl [GW830899]
%Inh [1]: 55%
%Inh [2]: 72%
%Inh [3]: 60%
%Inh [4]: 8%
%Inh [5]: 0%
%Inh [6]: 0%
%Inh [7]: 23%
%Inh [8]: 45%
%Inh [9]: 0%
%Inh [10]: 3%
%Inh [11]: 5%
%Inh [12]: 0%
%Inh [13]: 0%
%Inh [14]: 0%
%Inh [15]: 0%
%Inh [16]: 0%
%Inh [17]: 12%
%Inh [18]: 0%
%Inh [19]: 0%
%Inh [20]: 0%

c1ccc(Oc2ccc(Nc3ccnc4cc(-c5ccc(CN6CCCCC6)o5)ccc34)cc2)nc1 [GW567143]
%Inh [1]: 0%
%Inh [2]: 85%
%Inh [3]: 24%
%Inh [4]: 24%
%Inh [5]: 0%
%Inh [6]: 0%
%Inh [7]: 32%
%Inh [8]: 0%
%Inh [9]: 0%
%Inh [10]: 0%
%Inh [11]: 8%
%Inh [12]: 0%
%Inh [13]: 14%
%Inh [14]: 0%
%Inh [15]: 26%
%Inh [16]: 0%
%Inh [17]: 0%
%Inh [18]: 9%
%Inh [19]: 12%
%Inh [20]: 0%

Cc1ccc(-c2ccc3occ(-c4ccc(S(C)=O)cc4)c3c2)nn1 (centres unmarked)
%Inh [1]: 15%
%Inh [2]: 35%
%Inh [3]: 29%
%Inh [4]: 0%
%Inh [5]: 7%
%Inh [6]: 0%
%Inh [7]: 0%
%Inh [8]: 0%
%Inh [9]: 20%
%Inh [10]: 0%
%Inh [11]: 0%
%Inh [12]: 2%
%Inh [13]: 12%
%Inh [14]: 9%
%Inh [15]: 0%
%Inh [16]: 0%
%Inh [17]: 1%
%Inh [18]: 0%
%Inh [19]: 16%
%Inh [20]: 0%

COc1cccc(NC(=O)NCCNc2ccnc(Nc3ccc(F)cc3)n2)c1 [GSK1379879]
%Inh [1]: 0%
%Inh [2]: 0%
%Inh [3]: 0%
%Inh [4]: 6%
%Inh [5]: 0%
%Inh [6]: 0%
%Inh [7]: 0%
%Inh [8]: 0%
%Inh [9]: 0%
%Inh [10]: 14%
%Inh [11]: 41%
%Inh [12]: 0%
%Inh [13]: 0%
%Inh [14]: 0%
%Inh [15]: 36%
%Inh [16]: 0%
%Inh [17]: 0%
%Inh [18]: 14%
%Inh [19]: 16%
%Inh [20]: 20%

Cl.N#CCc1ccc(Nc2nccc(Nc3ccc(Oc4ccccc4)cc3)n2)cc1 [GW639905]
%Inh [1]: 7%
%Inh [2]: 0%
%Inh [3]: 9%
%Inh [4]: 13%
%Inh [5]: 0%
%Inh [6]: 26%
%Inh [7]: 100%
%Inh [8]: 0%
%Inh [9]: 0%
%Inh [10]: 6%
%Inh [11]: 72%
%Inh [12]: 0%
%Inh [13]: 4%
%Inh [14]: 0%
%Inh [15]: 40%
%Inh [16]: 0%
%Inh [17]: 0%
%Inh [18]: 98.9%
%Inh [19]: 0%
%Inh [20]: 0%

Cl.Cl.NCC(NC(=O)c1cc(-c2cccnc2)c(-c2ccnc3[nH]ccc23)s1)c1ccccc1 (centres unmarked) [GSK1323434]
%Inh [1]: 59%
%Inh [2]: 54%
%Inh [3]: 37%
%Inh [4]: 30%
%Inh [5]: 0%
%Inh [6]: 19%
%Inh [7]: 0%
%Inh [8]: 0%
%Inh [9]: 0%
%Inh [10]: 97.5%
%Inh [11]: 71%
%Inh [12]: 7%
%Inh [13]: 10%
%Inh [14]: 86%
%Inh [15]: 23%
%Inh [16]: 0%
%Inh [17]: 0%
%Inh [18]: 0%
%Inh [19]: 0%
%Inh [20]: 0%

COC(=O)Nc1nc2ccc(Oc3ccc(CC(=O)Nc4cc(C(F)(F)F)ccc4F)cc3)cc2[nH]1 [GW680903]
%Inh [1]: 4%
%Inh [2]: 35%
%Inh [3]: 0%
%Inh [4]: 34%
%Inh [5]: 0%
%Inh [6]: 9%
%Inh [7]: 0%
%Inh [8]: 0%
%Inh [9]: 0%
%Inh [10]: 19%
%Inh [11]: 42%
%Inh [12]: 0%
%Inh [13]: 0%
%Inh [14]: 0%
%Inh [15]: 36%
%Inh [16]: 0%
%Inh [17]: 0%
%Inh [18]: 1%
%Inh [19]: 7%
%Inh [20]: 3%

Cc1cccc(Nc2nc(NCCN)ncc2C(N)=O)c1 [GSK1292139]
%Inh [1]: 78%
%Inh [2]: 5%
%Inh [3]: 28%
%Inh [4]: 0%
%Inh [5]: 0%
%Inh [6]: 0%
%Inh [7]: 0%
%Inh [8]: 0%
%Inh [9]: 0%
%Inh [10]: 5%
%Inh [11]: 42%
%Inh [12]: 0%
%Inh [13]: 0%
%Inh [14]: 0%
%Inh [15]: 46%
%Inh [16]: 0%
%Inh [17]: 0%
%Inh [18]: 94.9%
%Inh [19]: 64%
%Inh [20]: 0%
